LmPK inh: qHTS Assay for Inhibitors of Leishmania Mexicana Pyruvate Kinase (LmPK); Potency, µM (highest dose often 57.5 µM), for the others: top-dose activity change, negative = inhibition, actives largely listed as inhibitors; AID 1721, 2009; Q27686; 290,000 tested, 0.37% active; purified LmPK, Kinase-Glo ATP luminescence, 1 h; further: potency means the concentration at half of the fitted maximal effect; on the % scale 0 is the no-effect control and ±100 the full control effect
Target sequence (Q27686 whole entry, looked up): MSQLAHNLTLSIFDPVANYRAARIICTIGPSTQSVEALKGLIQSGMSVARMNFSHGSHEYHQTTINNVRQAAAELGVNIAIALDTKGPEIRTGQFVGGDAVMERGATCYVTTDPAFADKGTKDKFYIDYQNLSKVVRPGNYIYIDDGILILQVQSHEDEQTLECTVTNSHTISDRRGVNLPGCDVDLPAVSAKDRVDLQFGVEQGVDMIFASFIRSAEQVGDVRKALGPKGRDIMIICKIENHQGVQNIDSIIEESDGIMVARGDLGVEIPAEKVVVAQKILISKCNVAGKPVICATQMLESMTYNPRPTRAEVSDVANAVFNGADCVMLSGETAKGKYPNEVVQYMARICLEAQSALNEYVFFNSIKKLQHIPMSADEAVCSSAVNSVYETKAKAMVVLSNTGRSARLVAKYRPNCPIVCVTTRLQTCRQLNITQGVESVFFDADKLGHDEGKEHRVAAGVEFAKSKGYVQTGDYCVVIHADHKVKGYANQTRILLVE
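ATP generated from ADP (0.1 mM) and PEP (0.5 mM) by 0.1 nM LmPK over 1 h at room temperature (pH 7.2 imidazole buffer) was detected by coupled luciferase luminescence. Values were normalized to uninhibited and no-enzyme wells.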
Pf growth 48h: Primary qHTS for delayed death inhibitors of the malarial parasite plastid, 48 hour incubation; AID 504832, 2011; P. falciparum luciferase growth in erythrocytes, 48 h; Potency, µM (series often up to 28.7 µM), without a hit: at the top dose activity change, negative = inhibition, hits mostly inhibitors; 310,000 tested, 5.9% active; further: potency means the concentration at half of the fitted maximal effect; on the % scale 0 is the no-effect control and ±100 the full control effect
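Firefly luciferase activity from engineered P. falciparum reports growth; inhibitors lower the luminescent signal. Cultures contained 2% hematocrit erythrocytes at 0.1% final parasitemia.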
Shiga inhibitor: A qHTS for Small Molecule Inhibitors of Shiga Toxin; inhibition, % at 38.7 µM; AID 2315, 2010; 290,000 tested, 9.2% active; Vero cells, Shiga toxin protein synthesis inhibition reporter; in the data active means inhibition mostly above about 28%, no sharp cut-off; inactive means mostly below about 43%; further: 0% is about no effect
Pf growth 96h: Primary qHTS for delayed death inhibitors of the malarial parasite plastid, 96 hour incubation. P. falciparum luciferase reporter growth, 96 h. Potency, µM (top dose mostly 28.7 µM), for the others: top-dose activity change, negative = inhibition, usual class: inhibitors. 320,000 tested, 6.9% active; further: potency means the concentration at half of the fitted maximal effect; on the % scale 0 is the no-effect control and ±100 the full control effect
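Erythrocytes infected with luciferase-expressing P. falciparum were dispensed at 2% hematocrit and 0.05% parasitemia (final), then incubated with compounds 96 hours at 37 C in 5% CO2. Luminescence after detection reagent addition reported growth.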
CHX counter: Cycloheximide Counterscreen for Small Molecule Inhibitors of Shiga Toxin; AID 2314, 2010; max response, %; 300,000 tested, 12% active; cell reporter, cycloheximide protein synthesis inhibition counterscreen; in the data active means max response mostly above about 13%, no sharp cut-off; inactive means mostly below about 14%; further: read at 38.3 µM for the half of the compounds with a filed dose; 0% is about no effect
* hit, by the source's call; ? = inconclusive; / = no result shown; [ ] = another dose, or the depositor's remark. Rows were chosen to be rich in hits. Some 22% of all compounds tested hit in one or more screens of this group. Unless noted, the call rests on the fitted dose curve; in most records, active means well fitted inhibition curve with a large enough effect; inconclusive means small, poorly fitted or top-dose-only effect, or another doubt; inactive means no such curve, though single readings can be large or run the other way.

SMILES	LmPK inh	Pf growth 48h	Shiga inhibitor	Pf growth 96h	CHX counter
Cc1ccc(Cn2c(=N)c(C(=O)NCC3CCCO3)cc3c(=O)n4ccccc4nc32)cc1 (stereo not drawn)	3%	?	-4	?	-8
O=S(=O)(Nc1ccc2ccccc2n1)c1ccccc1	-1%	33%	8	30%	10
O=C(c1cccc(S(=O)(=O)N2CCCC2)c1)N1CCCC(C(F)(F)F)C1 (stereo not drawn)	/	-23%	/	24%	/
Cc1ccccc1-c1nc2sc3c(c2c(=O)n1N)CCCC3	6%	/	75*	4.7µM*	43*
CN(c1ccccc1)S(=O)(=O)c1cccc(C(=O)Nc2ccc3c(c2)CCC3)c1	2%	?	82*	?	21*
CC(=O)Nc1ccc(S(=O)(=O)NCCC(=O)OCc2ccc([N+](=O)[O-])cc2)cc1	-6%	?	17	?	-2
COc1ccccc1/C=C\C(=O)NCC(=O)N/N=C(/C)c1cccc([N+](=O)[O-])c1	4%	-2%	8	1%	9
Cc1cc(C(=O)COC(=O)c2ccc(O)cc2)c(C)n1Cc1ccco1	-1%	143%	66*	77%	67*
COCCn1c(C)cc(C2=NNC(=Nc3ccc(OC)cc3)SC2)c1C	-2%	13µM*	20	3.7µM*	10
CCCOc1cccc(NC(=O)OC2CCN(C)CC2)c1	0%	19%	10	?	3
CCOC(=O)CN1C(=O)C2Cc3ccccc3CN2C1=S (stereo not drawn)	-13%	?	21	-14%	6
Cc1nc2ccc(F)cc2cc1C(=O)NCC1CCCO1 (stereo not drawn)	1%	?	-2	6.6µM*	-2
Cn1cnc2cc(NCc3ccccc3O)ccc21	-2%	71%	114*	?	61*
Cc1csc(SC(C)C(=O)NCc2ccc3c(c2)OCO3)n1 (stereo not drawn)	-3%	16%	44	31%	11
CC1CC(C)CN(CCCNC(=O)C2CCN(c3nnc(-n4cccc4)s3)CC2)C1 (stereo not drawn)	-1%	-16%	-1	?	15
CC(=O)c1ccc(Nc2cc(C)nc3ccc(C)cc23)cc1	1%	3.7µM*	15	4%	10
O=C(Nc1ccccc1C(=O)NCCc1ccccc1)c1ccco1	1%	48%	44	/	37*
CC(C)c1nc(SCC(=O)Nc2ccc(N(C)C)cc2)c2ccccc2n1	2%	12µM*	-5	27%	12
CCn1c2ccc(F)cc2c2nnc(SCCN3CCCCC3)nc21	-3%	?	-3	?	1
CS(=O)(=O)Nc1ccc(C(=O)Nc2ccc(S(=O)(=O)Nc3nccs3)cc2)cc1	-5%	-6%	5	?	13
CCOC(=O)/C(=N/Nc1ccc(OC)cc1)N1CCCc2ccccc21	1%	?	41*	?	21
Cc1nc2ccccc2n1Cc1ccccc1	-3%	-1%	/	?	-1
COc1cc(/C=C(\C#N)C(=O)NC(C)C)ccc1OCc1ccc(C(=O)O)cc1	7%	-1%	10	-23%	6
O=C(CN1C(=O)NC2(CCc3ccccc32)C1=O)NCC(=O)Nc1ccc(F)cc1 (stereo not drawn)	/	?	/	-21%	/
COc1ccc(-c2cn3c(C)c(C(=O)N4CCN(c5ccccc5F)CC4)sc3n2)cc1	1%	?	13	?	-4
SMILES	LmPK inh	Pf growth 48h	Shiga inhibitor	Pf growth 96h	CHX counter
Cc1c(C(=O)NCc2ccccc2)oc2ccc(S(=O)(=O)N3CCCC3)cc12	8%	/	4	?	1
COc1cc2c(cc1OC)CN(C(=O)c1cccs1)CC2	-1%	0.66µM*	-4	-22%	6
CCCNC(=O)CCCN1C(=O)c2ccccc2Sc2ncccc21	3%	-8%	-4	?	4
COc1ccc(CCN2CCCC(CN(C)C(=O)c3ccoc3)C2)cc1 (stereo not drawn)	3%	0%	142*	0%	52*
CC1=Nc2nc(N3CCCCC3)c(C#N)c3c4c(nc(c23)N1)N(c1ccc(C(C)C)cc1)C(=O)C4	-3%	?	-13	1.2µM*	-1
COC(=O)c1ccc(NC(=S)NN2CCCCC2c2cccnc2)cc1 (stereo not drawn)	2%	0%	33	5%	14*
CCN1CCN(C(=O)CN(C)S(=O)(=O)c2ccc(OC)c(C)c2)CC1	-4%	/	-24	-25%	-12
CC1(C(=O)Nc2nc3ccccc3s2)CC1(Br)Br (stereo not drawn)	2%	10%[0.00184 µM]	94*	-13%	44*
Cc1cccc(C(=O)Oc2ccc(/C=N/NC(=O)c3ccncc3)cc2)c1	2%	12µM*	28	12µM*	12
CC(/C=C/c1ccco1)=N\NC(=O)c1cccnc1	8%	/	6	31%	5
CC(NC(=O)c1ccc2c(c1)OCO2)C(c1cccs1)N1CCN(c2ccccc2)CC1 (stereo not drawn)	1%	141%	-4	12µM*	-2
O/N=C/c1cn(-c2ccc(Cl)cc2)nn1	-5%	134%	49	107%	37*
Cc1ccc(/C=N/Nc2ccc(F)cc2F)s1	3%	/	91*	?	37*
CCOc1ccccc1NC(=O)CN(c1ccc(C)cc1)S(=O)(=O)c1c(C)noc1C	8%	4.1µM*	10	91%	3
Nc1cc(N)cc(-c2nc3ccccc3[nH]2)c1	-1%	-9%	13	?	23*
COC(=O)/C=C/C(=O)Nc1cccnc1	1%	?	30	12%	-5
COc1cccc(/C=N/NC(=O)Cn2cnc3c2c(=O)n(C)c(=O)n3C)c1	3%	19%	-6	41%	1
Cc1nnc(SCc2ccc(Cl)c(Cl)c2)s1	9%	32%	22	-86%	14*
CCC(ONc1ccccc1C(F)(F)F)(C(=O)NN(C)C)c1ccccc1 (stereo not drawn)	/	?	/	-2%	/
O=C(COc1ccccc1Cl)NC1CC1	2%	22%	92*	?	12
COc1ccccc1-c1c(C)nn2c(N)c(-c3ccc(Cl)cc3)cnc12	0%	?	/	?	-3
COc1ccc(CC2(C)OC(c3ccc(C)c([N+](=O)[O-])c3)=NN2C(C)=O)cc1 (stereo not drawn)	2%	?	0	?	1
O=[N+]([O-])C(=C1Nc2ccccc2N1)C(Cl)=C(Cl)Cl	6%	14%	24	30%	16*
CCCCOC(=O)C1[C@H]2C(=O)N(Cc3cccs3)C[C@]23C=C[C@H]1O3 (stereo partly drawn)	11%	/	-13	5.2µM*	2
O=C(CSc1nnc(CNc2ccc(Cl)cc2)n1Cc1ccccc1)NCc1ccco1	4%	-11%	19	?	14*

Compound activity from PubChem BioAssay.
